Laboratory results: PubChem BioAssay AID624125 (The Scripps Research Institute Molecular Screening Center, 2012)
Screen size: about 360,000 compounds; about 2,600 (0.72%) were called active.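 The calls were made as follows: active = inhibition above its plate's cutoff, the mean inhibition of sample wells plus 3 SD (cut at about 27% in these data); inactive = the rest.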 The sample as a whole holds a higher share of actives than the screen did.

Target: Muscarinic acetylcholine receptor M4 (Homo sapiens) (UniProt P08173)
Assay: human M4 muscarinic receptor antagonists, primary screen, CHO cells, Fluo-8 calcium fluorescence (AID 624125);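 also: 0% = acetylcholine EC80 with DMSO and 100% = DMSO without agonist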
Settings: CHO-hM4 cells, ACh EC80, Fluo-8 calcium fluorescence; at 3 µM; hits give high values

Chain of Muscarinic acetylcholine receptor M4 (Homo sapiens) (P08173 whole entry, looked up): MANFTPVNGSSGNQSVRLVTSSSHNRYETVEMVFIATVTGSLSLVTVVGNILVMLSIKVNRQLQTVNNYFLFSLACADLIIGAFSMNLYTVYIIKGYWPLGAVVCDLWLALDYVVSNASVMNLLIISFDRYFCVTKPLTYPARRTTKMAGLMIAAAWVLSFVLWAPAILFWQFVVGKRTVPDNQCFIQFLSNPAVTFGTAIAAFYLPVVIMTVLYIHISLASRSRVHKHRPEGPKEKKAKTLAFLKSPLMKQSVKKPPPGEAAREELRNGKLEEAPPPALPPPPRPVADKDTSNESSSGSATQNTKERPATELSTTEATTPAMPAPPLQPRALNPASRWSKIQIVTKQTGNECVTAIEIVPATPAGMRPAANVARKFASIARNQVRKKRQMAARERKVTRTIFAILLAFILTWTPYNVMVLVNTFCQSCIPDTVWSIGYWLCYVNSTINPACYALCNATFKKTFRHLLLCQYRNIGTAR

Which inhibition does the source give for `CCCC(C)n1[nH]c(=O)c2c1NC(=O)CSC2c1ccc(OC)c(OC)c1` (stereo not given) here?
The inhibition was -2% (inactive).

For `C[C@]12CCCCC1=CC(=O)C1C2CC[C@@]2(C)C1C[C@@H](F)[C@@H]2O` (stereo not given in full), which inhibition is on record?
The inhibition was -6.29% (inactive).

Which inhibition does the source give for `O=[N+]([O-])c1cnc2ccc3ccccc3c2c1` here?
Its inhibition is 9.35% (inactive).

Which inhibition does the source give for `CC(C)c1c(CN(C)C(C)Cc2ccccc2)n(C)n(-c2ccccc2)c1=O` (stereo not given) here?
Its inhibition is 66.1% (active).

With `CN(C)CCCN=Cc1c(O)n(Cc2ccco2)c(=O)[nH]c1=O` as the compound, how does the inhibition read?
The inhibition was 2.03% (inactive).

Which inhibition does the source give for `CN1CCN(/N=C/c2c[nH]c3ccccc23)CC1` here?
The inhibition was -1.55% (inactive).

How did the inhibition turn out when `CCc1nc2ccccc2c(=O)n1-c1cccc(OC)c1` was run?
The inhibition was -8.12% (inactive).

`O=c1[nH]c2ccccc2n1C1CCN(C(c2ccccc2)c2nnnn2Cc2ccccc2)CC1` (stereo not given) was tested. Which inhibition did it give?
Its inhibition is 27.1% (active).

How did the inhibition turn out when `COc1ccc(N=Cc2c(O)n(C)c(=O)[nH]c2=O)cc1` was run?
The inhibition was 1.06% (inactive).

`N#Cc1ccc(Cn2cc(C(=O)c3ccco3)c3ccccc32)cc1` was tested. Which inhibition did it give?
The inhibition was 0.92% (inactive).

Which inhibition does the source give for `CCOP(=O)(OCC)C(NC(=O)NC)C(N)=O` (stereo not given) here?
Its inhibition is 39% (active).

How did the inhibition turn out when `COC(=O)C(O)(c1ccc(NC(=O)c2ccco2)c(OC)c1)C(F)(F)F` (stereo not given) was run?
Its inhibition is 1.51% (inactive).

`CC(=O)N(C1=NCCCS1)c1ccccc1F` was tested. Which inhibition did it give?
The inhibition was -8.11% (inactive).

With `COC(=O)N(c1ccc(OC)cc1)P1(=S)OCCC(C)O1` (stereo not given) as the compound, how does the inhibition read?
Its inhibition is 1.76% (inactive).

With `CC1CCCN1CCC(C(N)=O)(c1ccccc1)c1ccccc1` (stereo not given) as the compound, how does the inhibition read?
Its inhibition is 99% (active).

`Nc1ccc(C(=O)N/N=C2/CN3CCC2CC3)cc1` was tested. Which inhibition did it give?
Its inhibition is -0.14% (inactive).

Which inhibition does the source give for `CC1(C)Cc2c(C#N)c(N3CCNCC3)nc(-c3ccco3)c2CS1` here?
Its inhibition is 5.55% (inactive).

How did the inhibition turn out when `COc1cccc(CN2CCCC(C(=O)c3ccccc3SC)C2)c1O` (stereo not given) was run?
Its inhibition is -1.14% (inactive).

Which inhibition does the source give for `CC1CCCCN1Cc1cccnc1` (stereo not given) here?
Its inhibition is 3.46% (inactive).

`O=C(Cc1ccccc1)N1CCN(C2CCCCCC2)CC1` was tested. Which inhibition did it give?
The inhibition was 0.63% (inactive).

How did the inhibition turn out when `CCCCCCCCCCCCn1ccc(=N)cc1` was run?
Its inhibition is 71.3% (active).

Which inhibition does the source give for `Cc1nn(Cc2ccccc2Cl)c(Cl)c1C(=O)OC(C(=O)NC(N)=O)C(C)C` (stereo not given) here?
Its inhibition is 1.94% (inactive).

Which inhibition does the source give for `O=c1[nH]c2ccccc2n1C1CCN(C(c2ccnc3ccccc23)c2nnnn2Cc2ccccc2)CC1` (stereo not given) here?
The inhibition was 22.4% (inactive).

`CCOP(=O)(OCC)C(NC(=O)c1ccc(C)cc1)C(Cl)(Cl)Cl` (stereo not given) was tested. Which inhibition did it give?
Its inhibition is 9.97% (inactive).

How did the inhibition turn out when `CN(C)C(=O)Oc1cc(=O)n2c3c(cccc13)CCC2` was run?
The inhibition was -4.4% (inactive).

Which inhibition does the source give for `CSCCC(c1nnnn1C(C)(C)C)N1CCC(n2c(=O)[nH]c3ccccc32)CC1` (stereo not given) here?
Its inhibition is 5.14% (inactive).

How did the inhibition turn out when `O=C(NCC(c1cccnc1)N1CCN(c2ccccc2)CC1)Oc1ccccc1` (stereo not given) was run?
The inhibition was -1.68% (inactive).

How did the inhibition turn out when `CC[N+]1(C)CCCC(OC(=O)C(O)(c2ccccc2)c2ccccc2)C1` (stereo not given) was run?
The inhibition was 98.6% (active).

How did the inhibition turn out when `CCOP(=O)(OCC)C(NC(=O)c1ccc(OC)cc1)C(Cl)(Cl)Cl` (stereo not given) was run?
Its inhibition is 3.05% (inactive).

For `Cc1ccc(N(C)C(=O)Oc2cccc3ccc(C)nc23)cc1`, which inhibition is on record?
Its inhibition is 5.04% (inactive).

For `Cc1ccc(-n2c(O)c(C=NCC3CCCO3)c(=O)[nH]c2=O)c(C)c1` (stereo not given), which inhibition is on record?
Its inhibition is -11% (inactive).

How did the inhibition turn out when `N#CC1=C(N)Oc2c(c(=O)oc3ccccc23)C1c1ccccc1OC(=O)c1cccs1` (stereo not given) was run?
The inhibition was 5.46% (inactive).

For `CCCC[N+]1(C)C2CC(OC(=O)C(CO)c3ccccc3)CC1C1OC12` (stereo not given), which inhibition is on record?
The inhibition was 90.4% (active).

How did the inhibition turn out when `CCOC(=O)C(O)(c1ccc(N)c(OC)c1)C(F)(F)F` (stereo not given) was run?
The inhibition was 1.32% (inactive).

How did the inhibition turn out when `COc1cc(-n2c(=S)[nH]c3ccc(C)cc3c2=O)c(Cl)cc1Cl` was run?
Its inhibition is 3.21% (inactive).
